SMILES strings stand for the structures. Records with an inconclusive call do not appear. Activity calls are given as the source filed them. How the source made its calls: active means hit-call score of the fitted dose curve at least 0.9, where 1 is the maximum; inconclusive means response in the unintended direction; inactive means score below 0.9.

The assay in a line: ATG_Hpa5_TRANS: Attagene TRANS-FACTORIAL HepG2 Assay for human GAL4-Hpa5 Hepatocyte Transcription Factor Basal Promoter (AID 2282975).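 Further: hits are increases in reporter mRNA over DMSO baseline.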 To be noted: HepG2 Attagene GAL4-Hpa5 transcription reporter. On the procedure:
ATG_TRANS is a cell-based, multiplexed-readout assay that uses HepG2, a human liver cell line, with measurements taken at 24 hours after chemical dosing in a 24-well plate.ATG_Hpa5_TRANS is one of 30 assay component(s) measured or calculated from the ATG_TRANS assay. It is designed to make measurements of mRNA induction, a form of inducible reporter, as detected with fluorescence intensity signals by Reverse transcription polymerase chain reaction (RT-PCR) and Capillary electrophoresis technology.Data from the assay component ATG_Hpa5_TRANS was analyzed into 1 assay endpoint. This assay endpoint, ATG_Hpa5_TRANS, was analyzed in the positive analysis fitting direction relative to DMSO as the negative control and baseline of activity. Using a type of inducible reporter, measures of mRNA for gain-of-signal activity can be used to understand the background control at the transcription factor-level as they relate to the gene . Furthermore, this assay endpoint can be referred to as a secondary readout, because this assay has produced multiple assay endpoints where this one serves a background control function. To generalize the intended target to other relatable targets, this assay endpoint is annotated to the background measurement intended target family, where the subfamily is internal marker.
Human liver HepG2 cells are transiently transfected with multiple reporter transcription units (MRTUs) in 6-well plates using FuGene 6 reagent (Roche; 3 ml FuGene/1 mg DNA). The MRTU constructs are regulated by a cis-regulating element (promoter). […] A major difference between the CIS and TRANS system is that in CIS activities of endogenous TFs are measured, whereas the TRANS assay evaluates changes in activities of exogenous, chimeric NR-Gal4 proteins. […] At the end of 24 hour incubation, total RNA was isolated using TriZol reagent (Invitrogen). The isolated RNA is then reverse-transcribed using oligo(dT) primer and Mo-MLV reverse transcriptase (Invitrogen) with DNAse I (Ambion) treatment for 30 min. The one-tenth of the produced cDNA was amplified by PCR using Taq DNA polymerase (Invitrogen) and two reporter sequence-specific primers. The PCR products were fluorescently labeled by primer extension with 6-arboxyfluorescein (6-FAM) 5'-labeled reporter sequence-specific primer (2 min at 95 C, 20 s at 68 C and 10 min at 72 C) and these products were digested with 5U of HpaI (New England Biolabs) for 2h at 37 C. The fragments were purified using Qiaquick PCR columns (Qiagen), analyzed on an ABI 3130xL genetic analyzer (Applied Biosystems) with peak positions identified by using a set of X-rhodamine (ROX)-labeled MapMarker1000 molecular weight standards (BioVentures). The raw capillary electrophoresis data was processed using Attagraph software (Attagene).
Turning to `COP(=O)(OC)SCn1c(=O)oc2cc(Cl)cnc21`, the outcome was inactive. In the case of `CC(C)[C@H](C(=O)O[C@H](C#N)c1cccc(Oc2ccccc2)c1)c1ccc(Cl)cc1`, the call was inactive. Then `CCCCSP(=O)(SCCCC)SCCCC`, with “inactive”; and `CNC(=O)ON=C(C)SC`, with “inactive”; and `CC(C)N(C(=O)SCC(Cl)=C(Cl)Cl)C(C)C`, with “inactive”. On to `CC(Oc1cccc(Cl)c1)C(=O)O` (stereo not given), for which the outcome was inactive. With `O=c1ccc(=O)[nH][nH]1`, the outcome was inactive. With `Nc1c(Cl)cc([N+](=O)[O-])cc1Cl`, the outcome was inactive. `CCC(CC)Nc1c([N+](=O)[O-])cc(C)c(C)c1[N+](=O)[O-]`: the call was inactive. On to `CCOP(=O)(SC(C)CC)N1CCSC1=O` (stereo not given), for which the result was inactive. For the compound `CSc1nc(NC(C)C)nc(NC(C)C)n1`, the call was inactive. To `CCCSP(=O)(OCC)Oc1ccc(Br)cc1Cl` (stereo not given) belongs “inactive”; to `CC(=NC#N)N(C)Cc1ccc(Cl)nc1`, “inactive”; to `CCCCN(CC)c1c([N+](=O)[O-])cc(C(F)(F)F)cc1[N+](=O)[O-]`, “inactive”. As for `C#CCC1=C(C)C(OC(=O)C2C(C=C(C)C)C2(C)C)CC1=O` (stereo not given), the call was inactive.

`CCCSP(=O)(OCC)SCCC`: the compound was called inactive. Then `CCOP(=O)(NC(C)C)Oc1ccc(SC)c(C)c1` (stereo not given), with “inactive”. Turning to `CC[C@H](C)[C@H]1O[C@]2(C=C[C@@H]1C)C[C@@H]1C[C@@H](C/C=C(\C)[C@@H](O[C@H]3C[C@H](OC)[C@@H](O[C@H]4C[C@H](OC)[C@@H](NC)[C@H](C)O4)[C@H](C)O3)[C@@H](C)/C=C/C=C3\CO[C@@H]4[C@H](O)C(C)=C[C@@H](C(=O)O1)[C@]34O)O2`, the outcome was inactive.

As for `C[Si](Cn1cncn1)(c1ccc(F)cc1)c1ccc(F)cc1`, the compound was called inactive. On to `CC(C)=CC1C(C(=O)OCN2C(=O)C3=C(CCCC3)C2=O)C1(C)C` (stereo not given), for which the compound was classed as inactive. To `COP(=O)(NC(C)=O)SC` (stereo not given) belongs “inactive”; to `O=[N+]([O-])c1cc(C(F)(F)F)c(Cl)c([N+](=O)[O-])c1Nc1ncc(C(F)(F)F)cc1Cl`, “inactive”; to `CCc1cnc(C2=NC(C)(C(C)C)C(=O)N2)c(C(=O)O)c1` (stereo not given), “inactive”. `COP(=O)(OC)C(O)C(Cl)(Cl)Cl` (stereo not given): the compound was classed as inactive. `CNc1cnn(-c2cccc(C(F)(F)F)c2)c(=O)c1Cl`: the compound was called inactive. Turning to `CNC(=O)Oc1cccc2c1OC(C)(C)O2`, the compound was classed as inactive. For `N#CSCSC#N`, the compound was called inactive. As for `COc1ccc(C(=CC(=O)N2CCOCC2)c2ccc(Cl)cc2)cc1OC`, the outcome was inactive. On to `CON=C(C(=O)OC)c1ccccc1CON=C(C)c1cccc(C(F)(F)F)c1`, for which the compound was called inactive. Take `CCOP(=S)(OCC)OC(Cl)C(Cl)(Cl)Cl` (stereo not given): the outcome was inactive. Regarding `C#CC(C)(C)NC(=O)c1cc(Cl)cc(Cl)c1`, the outcome was inactive. In the case of `CCNc1nc(Cl)nc(NC(C)(C)C#N)n1`, the call was inactive. Turning to `CCOC(=O)CC(SP(=O)(OC)OC)C(=O)OCC` (stereo not given), the compound was called inactive. For `CCC(=O)Nc1ccc(Cl)c(Cl)c1`, the compound was classed as inactive. `CCOP(=S)(OCC)Oc1cc(C)nc(C(C)C)n1`: the result was inactive. Regarding `CCCOCC(=Nc1ccc(Cl)cc1C(F)(F)F)n1ccnc1`, the compound was classed as inactive. As to `CCOC(=O)COc1cc(-c2nn(C)c(OC(F)F)c2Cl)c(F)cc1Cl`, the call was inactive. On to `CCC(=NOC/C=C/Cl)C1=C(O)CC(C2CCOCC2)CC1=O` (stereo not given), for which the result was inactive. On to `CN(C)[C@@H]1C(=O)C(C(N)=O)=C(O)[C@@]2(O)C(=O)C3=C(O)c4c(O)cccc4[C@@](C)(O)[C@H]3[C@H](O)[C@@H]12`, for which the result was inactive.

For `CCOP(=S)(OCC)SCCSCC`, the outcome was inactive.
